Laboratory results taken from PubChem BioAssay (EPA / NIEHS).
Records with an inconclusive call do not appear. Activity calls are given as the source filed them. How the source made its calls, unless noted: active means hit-call score of the fitted dose curve at least 0.9, where 1 is the maximum; inactive means score below 0.9.

What was measured:
[1] = BSK_3C_VCAM1: BioMAP Diversity Plus: 3C Assay for Vascular cell adhesion molecule 1 (VCAM1) Biomarker Activity (AID 2282999); conditions: BioMAP 3C HUVEC, VCAM1 ELISA, cytokine-stimulated; actives raise or lower the signal
Summary of the method: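 HUVEC primary cells, 24 h compound exposure; VCAM-1 by ELISA; gain/loss of signal fitted bidirectionally vs DMSO baseline.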

[2] = BSK_4H_Eotaxin3: BioMAP Diversity Plus: 4H Assay for Eotaxin 3 Biomarker Activity (AID 2283000); conditions: primary human endothelial cells (HUVEC); actives raise or lower the signal
Summary of the method: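 Readout is Eotaxin-3 (CCL26) level by ELISA in primary human umbilical vein endothelial cells harvested 24 h after chemical exposure; activity fitted in both directions against DMSO control.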

[3] = read-out: Intercellular Adhesion Molecule 1 (ICAM1), ICAM1 (gene 3383); assay: BSK_3C_ICAM1: BioMAP Diversity Plus: 3C Assay for Intercellular Adhesion Molecule 1 (ICAM1) Biomarker Activity (AID 2283003); conditions: primary human endothelial cells (HUVEC); actives raise or lower the signal
Summary of the method: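 Chemicals are dosed onto primary human umbilical vein endothelium (3C system). After 24 h, ICAM-1 is measured by ELISA, and responses are fitted bidirectionally relative to DMSO.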

[4] = molecular target: human Retinoic Acid Receptor beta (RARb), RARB (gene 5915) (UniProt P10826); assay: ATG_RARb_TRANS: Attagene TRANS-FACTORIAL HepG2 Assay for human Retinoic Acid Receptor beta (AID 2283004; active means hit-call score of the fitted dose curve at least 0.9, where 1 is the maximum)
Chain of human Retinoic Acid Receptor beta (RARb), RARB (gene 5915) (P10826 whole entry, looked up, the tested form may be a part): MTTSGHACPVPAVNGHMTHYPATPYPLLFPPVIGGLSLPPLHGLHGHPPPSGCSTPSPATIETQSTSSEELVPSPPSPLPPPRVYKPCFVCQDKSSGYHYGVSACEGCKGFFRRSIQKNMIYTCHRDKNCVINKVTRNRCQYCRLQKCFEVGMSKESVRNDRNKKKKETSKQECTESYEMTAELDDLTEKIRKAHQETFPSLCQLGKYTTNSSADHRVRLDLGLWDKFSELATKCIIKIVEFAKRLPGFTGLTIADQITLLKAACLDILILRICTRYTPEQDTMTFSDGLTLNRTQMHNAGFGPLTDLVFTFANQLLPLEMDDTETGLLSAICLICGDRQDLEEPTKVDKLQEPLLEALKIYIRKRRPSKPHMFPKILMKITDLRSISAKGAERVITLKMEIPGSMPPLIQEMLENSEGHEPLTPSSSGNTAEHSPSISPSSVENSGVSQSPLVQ
Summary of the method: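 Readout is reporter mRNA induction: RNA reverse-transcribed, PCR-amplified, FAM-labelled, HpaI-cut and resolved by capillary electrophoresis. Transiently transfected HepG2 cells carrying exogenous NR–Gal4 chimeras were dosed for 24 h; activity fitted upward relative to DMSO.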

[5] = BSK_3C_Proliferation: Cell Proliferation Assessment in the BioMAP Diversity Plus: 3C Assay (AID 2283006); conditions: primary human endothelial cells (HUVEC);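 on AC50: potency may reflect either rise or fall in cell number versus DMSO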
Summary of the method: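 Cells (human umbilical vein endothelial, sub-confluent) receive test chemical; after 48 h they are fixed in 10% trichloroacetic acid, stained with 0.1% SRB and read at 560 nm. Activity is referenced to DMSO, fitting increases and decreases.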

[6] = molecular target: Peroxisome proliferator-activated receptor gamma (Homo sapiens) (UniProt P37231); assay: ATG_PPARg_TRANS: Attagene TRANS-FACTORIAL HepG2 Assay for human Peroxisome Proliferator-activated Receptor-gamma (PPARg) (AID 2283007; active means hit-call score of the fitted dose curve at least 0.9, where 1 is the maximum)
Chain of Peroxisome proliferator-activated receptor gamma (Homo sapiens) (P37231 whole entry, looked up, the tested form may be a part): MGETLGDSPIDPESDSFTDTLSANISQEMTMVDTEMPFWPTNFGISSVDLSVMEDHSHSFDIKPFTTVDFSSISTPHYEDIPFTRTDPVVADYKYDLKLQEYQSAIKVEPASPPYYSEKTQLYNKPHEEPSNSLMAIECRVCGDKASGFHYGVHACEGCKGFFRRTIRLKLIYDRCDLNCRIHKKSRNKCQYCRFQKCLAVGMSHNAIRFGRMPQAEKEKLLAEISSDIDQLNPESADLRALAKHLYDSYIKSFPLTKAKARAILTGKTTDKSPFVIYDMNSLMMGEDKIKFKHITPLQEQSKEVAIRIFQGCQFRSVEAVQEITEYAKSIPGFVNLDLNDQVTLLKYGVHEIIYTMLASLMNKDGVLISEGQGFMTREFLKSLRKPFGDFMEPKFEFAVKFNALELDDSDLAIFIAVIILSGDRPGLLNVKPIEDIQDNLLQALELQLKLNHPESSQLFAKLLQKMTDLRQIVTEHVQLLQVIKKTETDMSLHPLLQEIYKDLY
Summary of the method: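 HepG2 cells transiently transfected with multiplexed GAL4-UAS reporter units and exogenous chimeric NR-Gal4 proteins; reporter mRNA quantified after 24 h compound exposure by RT-PCR, fluorescent labelling, HpaI digestion and capillary electrophoresis; gain-of-signal fitted versus DMSO baseline.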

[7] = molecular target: human Retinoic Acid Receptor gamma (RARg), RARG (gene 5916) (UniProt P13631); assay: ATG_RARg_TRANS: Attagene TRANS-FACTORIAL HepG2 Assay for human Retinoic Acid Receptor gamma (RARg) (AID 2283009; active means hit-call score of the fitted dose curve at least 0.9, where 1 is the maximum)
Chain of human Retinoic Acid Receptor gamma (RARg), RARG (gene 5916) (P13631 whole entry, looked up, the tested form may be a part): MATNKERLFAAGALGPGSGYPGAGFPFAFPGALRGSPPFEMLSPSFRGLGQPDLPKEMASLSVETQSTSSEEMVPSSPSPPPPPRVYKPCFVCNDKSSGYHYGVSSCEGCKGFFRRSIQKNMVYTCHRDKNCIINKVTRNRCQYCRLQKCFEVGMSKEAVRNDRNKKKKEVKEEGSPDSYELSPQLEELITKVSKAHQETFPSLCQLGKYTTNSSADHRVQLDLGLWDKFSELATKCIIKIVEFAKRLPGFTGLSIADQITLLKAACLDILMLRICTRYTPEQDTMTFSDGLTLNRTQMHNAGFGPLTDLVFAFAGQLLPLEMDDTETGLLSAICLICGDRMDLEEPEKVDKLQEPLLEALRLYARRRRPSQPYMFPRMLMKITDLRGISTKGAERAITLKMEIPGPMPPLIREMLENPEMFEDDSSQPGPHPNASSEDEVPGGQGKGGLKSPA
Summary of the method: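 TRANS format measured activity of exogenous NR-GAL4 fusion (RARg) in transfected HepG2 liver cells after 24 h dosing. Induced reporter RNA was detected by RT-PCR/capillary electrophoresis fluorescence, analysed in the positive direction against DMSO.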

[8] = molecular target: human RAR-related Orphan Receptor gamma (RORg), RORC (gene 6097) (UniProt P51449); assay: ATG_RORg_TRANS: Attagene TRANS-FACTORIAL HepG2 Assay for human RAR-related Orphan Receptor gamma (RORg) (AID 2283011; active means hit-call score of the fitted dose curve at least 0.9, where 1 is the maximum)
Chain of human RAR-related Orphan Receptor gamma (RORg), RORC (gene 6097) (P51449 whole entry, looked up, the tested form may be a part): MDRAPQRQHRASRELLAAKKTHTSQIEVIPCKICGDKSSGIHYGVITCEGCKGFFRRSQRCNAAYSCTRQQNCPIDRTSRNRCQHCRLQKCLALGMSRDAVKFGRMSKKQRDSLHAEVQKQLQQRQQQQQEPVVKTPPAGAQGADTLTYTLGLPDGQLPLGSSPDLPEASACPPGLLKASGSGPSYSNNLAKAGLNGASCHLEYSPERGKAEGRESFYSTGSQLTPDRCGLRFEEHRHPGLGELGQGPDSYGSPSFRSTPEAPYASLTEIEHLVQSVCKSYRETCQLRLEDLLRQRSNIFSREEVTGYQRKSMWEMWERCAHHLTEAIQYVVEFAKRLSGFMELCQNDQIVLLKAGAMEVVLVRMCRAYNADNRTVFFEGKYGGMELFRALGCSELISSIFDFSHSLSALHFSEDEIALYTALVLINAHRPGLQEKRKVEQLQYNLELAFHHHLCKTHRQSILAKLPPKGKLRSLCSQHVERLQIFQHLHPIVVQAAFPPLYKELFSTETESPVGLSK
Summary of the method: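 Transient MRTU transfection of HepG2 (TRANS format, exogenous NR-Gal4 chimera). 24 h dosing. Total RNA → oligo(dT) RT → PCR → 6-FAM labelling → HpaI cut → CE. Gain vs DMSO.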

[9] = molecular target: Retinoic acid receptor RXR-alpha (Homo sapiens) (UniProt P19793); assay: ATG_RXRa_TRANS: Attagene TRANS-FACTORIAL HepG2 Assay for human Retinoid X Receptor alpha (RXRa) (AID 2283012; active means hit-call score of the fitted dose curve at least 0.9, where 1 is the maximum)
Chain of Retinoic acid receptor RXR-alpha (Homo sapiens) (P19793 whole entry, looked up, the tested form may be a part): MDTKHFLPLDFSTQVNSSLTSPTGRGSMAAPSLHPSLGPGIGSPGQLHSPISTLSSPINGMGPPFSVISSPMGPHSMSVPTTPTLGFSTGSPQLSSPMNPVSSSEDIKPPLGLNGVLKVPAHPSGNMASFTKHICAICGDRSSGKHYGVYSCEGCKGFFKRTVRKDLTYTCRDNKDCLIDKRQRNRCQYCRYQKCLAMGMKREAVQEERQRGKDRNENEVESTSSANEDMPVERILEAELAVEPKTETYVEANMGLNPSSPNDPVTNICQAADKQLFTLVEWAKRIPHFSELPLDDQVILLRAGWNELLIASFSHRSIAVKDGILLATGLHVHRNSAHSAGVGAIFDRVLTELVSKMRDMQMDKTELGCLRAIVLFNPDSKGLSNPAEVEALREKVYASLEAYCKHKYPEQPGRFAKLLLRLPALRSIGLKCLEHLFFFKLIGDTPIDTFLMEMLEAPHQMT
Summary of the method: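 Measures exogenous chimeric NR-GAL4 activity in transfected HepG2 liver cells after 24 h of dosing. Induced reporter mRNA was detected by RT-PCR with capillary electrophoresis, and gain of signal was analysed against DMSO.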

[10] = molecular target: human Thyroid Receptor alpha (THRa1), THRA (gene 7067) (UniProt P10827); assay: ATG_THRa1_TRANS: Attagene TRANS-FACTORIAL HepG2 Assay for human Thyroid Receptor alpha (THRa1) (AID 2283014; active means hit-call score of the fitted dose curve at least 0.9, where 1 is the maximum)
Chain of human Thyroid Receptor alpha (THRa1), THRA (gene 7067) (P10827 whole entry, looked up, the tested form may be a part): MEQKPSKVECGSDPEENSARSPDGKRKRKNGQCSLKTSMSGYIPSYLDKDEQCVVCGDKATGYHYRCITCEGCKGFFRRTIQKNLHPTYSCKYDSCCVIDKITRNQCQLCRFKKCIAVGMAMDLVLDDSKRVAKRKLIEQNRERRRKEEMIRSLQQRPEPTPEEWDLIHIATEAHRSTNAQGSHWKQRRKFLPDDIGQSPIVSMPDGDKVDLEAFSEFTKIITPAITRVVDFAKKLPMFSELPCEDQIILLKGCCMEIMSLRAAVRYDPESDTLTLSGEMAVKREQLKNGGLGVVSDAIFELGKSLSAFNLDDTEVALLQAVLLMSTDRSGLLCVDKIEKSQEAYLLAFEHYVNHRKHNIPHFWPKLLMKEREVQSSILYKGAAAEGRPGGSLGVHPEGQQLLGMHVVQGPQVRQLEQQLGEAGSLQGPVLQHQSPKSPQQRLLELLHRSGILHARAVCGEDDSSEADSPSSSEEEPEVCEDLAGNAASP
Summary of the method: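 Transient HepG2 transfection, NR-Gal4 chimera driving GAL4-UAS reporters; 24 h compound exposure; total RNA, oligo(dT) RT, PCR, fluorescent primer extension, capillary electrophoresis. Upward direction vs DMSO control.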

[11] = read-out: E-selectin (Homo sapiens) (UniProt P16581); assay: BSK_3C_Eselectin: BioMAP Diversity Plus: 3C Assay for Eselectin Biomarker Activity (AID 2283015); conditions: primary human endothelial cells (HUVEC); actives raise or lower the signal
Summary of the method: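 HUVEC, 3C stimulation; compound exposure 24 h; E-selectin by ELISA; gain- or loss-of-signal fitted bidirectionally vs DMSO baseline.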

[12] = read-out: Interleukin-1 alpha (IL1a), IL1A (gene 3552); assay: BSK_BE3C_IL1a: BioMAP Diversity Plus: BE3C Assay for Interleukin-1 alpha (IL1a) Biomarker Activity (AID 2283016); conditions: primary human bronchial epithelial cells; actives raise or lower the signal
Summary of the method: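 Signal from IL-1a ELISA, taken 24 h after chemical dosing of human bronchial epithelial cells, is compared with DMSO as baseline using bidirectional curve fitting.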

[13] = read-out: Monocyte Chemoattractant Protein-1 (MCP1), CCL2 (gene 6347); assay: BSK_3C_MCP1: BioMAP Diversity Plus: 3C Assay for Monocyte Chemoattractant Protein-1 (MCP1) Biomarker Activity (AID 2283017); conditions: primary human endothelial cells (HUVEC); actives raise or lower the signal
Summary of the method: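 HUVEC, 3C system; 24 h chemical exposure; MCP-1 by ELISA; bidirectional curve fit vs DMSO baseline.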

[14] = read-out: Monocyte Chemoattractant Protein-1 (MCP1), CCL2 (gene 6347); assay: BSK_4H_MCP1: BioMAP Diversity Plus: 4H Assay for Monocyte Chemoattractant Protein-1 (MCP1) Biomarker Activity (AID 2283018); conditions: primary human endothelial cells (HUVEC); actives raise or lower the signal
Summary of the method: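 Endothelial cells from umbilical vein were treated with test chemical, then after 24 h MCP-1 levels were quantified by ELISA; endpoint values came from bidirectional fitting with DMSO as baseline of activity.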

[15] = molecular target: Retinoic acid receptor alpha (Homo sapiens) (UniProt P10276); assay: ATG_RARa_TRANS: Attagene TRANS-FACTORIAL HepG2 Assay for human Retinoic Acid Receptor alpha (RARa) (AID 2283005; active means hit-call score of the fitted dose curve at least 0.9, where 1 is the maximum;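 on AC50: potency for increased reporter signal meaning RARa activation over DMSO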)
Chain of Retinoic acid receptor alpha (Homo sapiens) (P10276 whole entry, looked up, the tested form may be a part): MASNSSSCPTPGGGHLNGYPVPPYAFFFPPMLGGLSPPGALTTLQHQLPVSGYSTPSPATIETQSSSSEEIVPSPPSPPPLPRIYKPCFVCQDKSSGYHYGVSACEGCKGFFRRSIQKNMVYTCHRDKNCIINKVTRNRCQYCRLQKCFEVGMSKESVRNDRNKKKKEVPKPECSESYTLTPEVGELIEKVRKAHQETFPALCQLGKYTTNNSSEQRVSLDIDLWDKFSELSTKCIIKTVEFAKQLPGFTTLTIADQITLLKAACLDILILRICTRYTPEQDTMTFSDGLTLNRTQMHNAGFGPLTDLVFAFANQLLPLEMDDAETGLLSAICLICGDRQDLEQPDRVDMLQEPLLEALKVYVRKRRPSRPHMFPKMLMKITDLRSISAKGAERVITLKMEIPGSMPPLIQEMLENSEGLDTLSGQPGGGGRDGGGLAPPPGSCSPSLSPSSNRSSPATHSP
Summary of the method: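 HepG2 transiently transfected with multiplex GAL4-UAS reporter units including a human RARa–GAL4 chimera; 24 h compound exposure. Reporter mRNA quantified by RT-PCR, 6-FAM labeling and capillary electrophoresis; gain of signal versus DMSO.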

[16] = molecular target: Nuclear receptor subfamily 1 group I member 2 (Homo sapiens) (UniProt O75469); assay: ATG_PXR_TRANS: Attagene TRANS-FACTORIAL HepG2 Assay for human Pregnane X Receptor (PXR) (AID 2283008; active means hit-call score of the fitted dose curve at least 0.9, where 1 is the maximum)
Chain of Nuclear receptor subfamily 1 group I member 2 (Homo sapiens) (O75469 whole entry, looked up, the tested form may be a part): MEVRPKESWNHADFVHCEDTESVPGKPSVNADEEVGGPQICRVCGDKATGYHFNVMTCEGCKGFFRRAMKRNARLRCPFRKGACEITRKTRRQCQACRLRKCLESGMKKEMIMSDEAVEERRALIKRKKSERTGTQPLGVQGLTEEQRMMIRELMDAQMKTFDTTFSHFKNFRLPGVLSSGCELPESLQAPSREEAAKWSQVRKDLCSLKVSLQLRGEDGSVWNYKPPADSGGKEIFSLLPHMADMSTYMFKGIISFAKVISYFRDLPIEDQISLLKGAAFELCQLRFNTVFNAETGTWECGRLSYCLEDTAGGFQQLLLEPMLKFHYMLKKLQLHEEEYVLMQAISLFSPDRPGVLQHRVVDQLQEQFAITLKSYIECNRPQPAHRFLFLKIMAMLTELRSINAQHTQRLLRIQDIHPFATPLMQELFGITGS
Summary of the method: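 Transient HepG2 transfectants carrying multiplexed reporter transcription units; PXR activity read through a Gal4 chimera. 24 h exposure. RT-PCR/CE fluorescence; upward curve fit referenced to DMSO.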

[17] = molecular target: human Peroxisome Proliferator-activated Receptor delta (PPARd), PPARD (gene 5467) (UniProt Q03181); assay: ATG_PPARd_TRANS: Attagene TRANS-FACTORIAL HepG2 Assay for human Peroxisome Proliferator-activated Receptor delta (PPARd) (AID 2283002; active means hit-call score of the fitted dose curve at least 0.9, where 1 is the maximum)
Summary of the method: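 HepG2 cells transiently transfected with GAL4-UAS multiplexed reporter units driven by exogenous chimeric NR-GAL4 proteins; 24 h compound exposure. Reporter mRNA measured by RT-PCR, 6-FAM primer extension, HpaI digestion and capillary electrophoresis; gain of signal fitted relative to DMSO.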

[18] = molecular target: human RAR-related Orphan Receptor beta (RORb), RORB (gene 6096) (UniProt Q92753); assay: ATG_RORb_TRANS: Attagene TRANS-FACTORIAL HepG2 Assay for human RAR-related Orphan Receptor beta (RORb) (AID 2283010; active means hit-call score of the fitted dose curve at least 0.9, where 1 is the maximum)
Chain of human RAR-related Orphan Receptor beta (RORb), RORB (gene 6096) (Q92753 whole entry, looked up, the tested form may be a part): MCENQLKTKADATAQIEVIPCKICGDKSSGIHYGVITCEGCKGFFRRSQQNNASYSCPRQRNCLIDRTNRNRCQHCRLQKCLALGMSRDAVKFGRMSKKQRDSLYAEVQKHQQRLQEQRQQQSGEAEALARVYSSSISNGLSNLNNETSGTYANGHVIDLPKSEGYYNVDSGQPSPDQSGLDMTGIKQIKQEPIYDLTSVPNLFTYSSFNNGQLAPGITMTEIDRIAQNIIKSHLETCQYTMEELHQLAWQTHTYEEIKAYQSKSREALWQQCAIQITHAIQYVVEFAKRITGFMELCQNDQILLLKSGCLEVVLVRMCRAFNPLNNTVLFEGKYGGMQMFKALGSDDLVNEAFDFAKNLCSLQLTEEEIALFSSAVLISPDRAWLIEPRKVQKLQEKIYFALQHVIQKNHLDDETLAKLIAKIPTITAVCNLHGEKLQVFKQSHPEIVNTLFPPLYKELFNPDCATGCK
Summary of the method: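 Transfect HepG2 with multiple GAL4-UAS reporter transcription units; dose chemicals for 24 h; isolate RNA, reverse-transcribe and PCR-amplify reporter sequences; label, digest and resolve fragments by capillary electrophoresis; fit increases relative to DMSO.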

[19] = molecular target: human Retinoid X Receptor beta (RXRb), RXRB (gene 6257) (UniProt P28702); assay: ATG_RXRb_TRANS: Attagene TRANS-FACTORIAL HepG2 Assay for human Retinoid X Receptor beta (RXRb) (AID 2283013; active means hit-call score of the fitted dose curve at least 0.9, where 1 is the maximum)
Summary of the method: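 Chimeric receptor-Gal4 activity was assessed in transiently transfected human HepG2 cells after 24 h exposure. Transcripts from GAL4-UAS reporters were quantified by fluorescent RT-PCR and capillary electrophoresis, with DMSO as negative control and baseline.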

Measured: AC50

Chain of E-selectin (Homo sapiens) (P16581 whole entry, looked up): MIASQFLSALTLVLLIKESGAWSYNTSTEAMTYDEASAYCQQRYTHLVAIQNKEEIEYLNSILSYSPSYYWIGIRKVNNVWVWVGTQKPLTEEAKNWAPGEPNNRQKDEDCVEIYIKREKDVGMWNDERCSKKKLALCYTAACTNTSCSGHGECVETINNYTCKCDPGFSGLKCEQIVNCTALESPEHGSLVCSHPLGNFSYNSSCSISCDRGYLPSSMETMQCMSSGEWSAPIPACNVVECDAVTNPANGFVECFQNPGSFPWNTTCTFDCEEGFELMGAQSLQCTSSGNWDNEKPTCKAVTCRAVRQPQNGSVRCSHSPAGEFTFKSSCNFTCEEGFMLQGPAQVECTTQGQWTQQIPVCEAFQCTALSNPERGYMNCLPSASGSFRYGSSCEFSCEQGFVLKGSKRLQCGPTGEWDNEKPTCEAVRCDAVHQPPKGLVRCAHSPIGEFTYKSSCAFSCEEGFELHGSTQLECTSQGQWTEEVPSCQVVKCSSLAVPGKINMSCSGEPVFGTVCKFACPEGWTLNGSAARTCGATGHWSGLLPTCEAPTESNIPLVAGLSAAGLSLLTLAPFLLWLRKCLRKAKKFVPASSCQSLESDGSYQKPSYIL

CN1COCN(Cc2cnc(Cl)s2)C1=N[N+](=O)[O-]
not listed: [15] | [16] | [17] | [18] | [19]
inactive: all other assays above

CSc1nc(NC(C)C)nc(NC(C)C)n1
active: [6] 47.6 µM | [16] 18.4 µM
not listed: [10] | [17] | [18] | [19]
inactive: all other assays above

CCCOCC(=Nc1ccc(Cl)cc1C(F)(F)F)n1ccnc1
inactive: [4] | [16] | [7] | [9]
active: [1] 33.6 µM | [2] 34.4 µM | [3] 29.7 µM | [15] 1.1 µM | [5] 33.4 µM | [6] 1.36 µM | [11] 30.2 µM | [12] 33.5 µM | [13] 30.2 µM | [14] 24.9 µM

CNC(=O)ON=C(SC)C(=O)N(C)C
not listed: [4] | [7] | [8] | [9] | [10] | [15] | [16]
inactive: all other assays above

CC(C)=CC1C(C(=O)OCN2C(=O)C3=C(CCCC3)C2=O)C1(C)C (centres undefined)
active: [1] 14.4 µM | [5] 15.6 µM | [6] 50 µM | [16] 40.2 µM | [11] 26.9 µM | [13] 7.53 µM
not listed: [4] | [7] | [15] | [17] | [19]
inactive: all other assays above

CC(COc1ccc(Oc2ccccc2)cc1)Oc1ccccn1 (centres undefined)
active: [6] 14.5 µM
not listed: [4] | [7] | [9] | [10] | [15] | [18] | [19]
inactive: all other assays above

C#CC(C)(C)NC(=O)c1cc(Cl)cc(Cl)c1
active: [16] 30.9 µM
not listed: [4] | [6] | [7] | [17] | [19]
inactive: all other assays above

COP(=O)(OC)SCn1c(=O)oc2cc(Cl)cnc21
active: [2] 36.9 µM | [6] 14.7 µM | [11] 20 µM
not listed: [4] | [7] | [15] | [17] | [19]
inactive: all other assays above
